Assay outcomes: PubChem, several laboratories
SKKanGAS inh: blocks kanamycin growth of S. pyogenes SKKanGAS strain; inhibition, % at 7.5 µM; BacTiter-Glo, 6 h; 300,000 compounds, 1.3% hits; AID 1662;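 active means mean replicate score, as percent of positive control median, at least 50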;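 further: strain carries kanamycin resistance gene driven by streptokinase promoter and grows in 40 µg/ml kanamycin; loss of luminescence reflects streptokinase promoter inhibition or plain growth inhibition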
tim10-1 inh: growth inhibitors of tim10-1 mutant yeast. S. cerevisiae tim10-1 ts strain growth, BacTiter-Glo, 24 h. inhibition, % at 20 µM. 330,000 compounds, 2.2% hits;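 active means inhibition of at least 40%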;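 further: mutant grown at 25 °C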
tim23-1 inh: growth inhibitors of tim23-1 mutant yeast | S. cerevisiae tim23-1 growth, BacTiter-Glo luminescence, 24 h | inhibition, % at 20 µM | 330,000 compounds, 1.3% hits;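 active means growth inhibition of the mutant yeast at or above 50%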;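 further: temperature-sensitive mutant grown at 25 °C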
PfHsp90 yeast 2: reduces growth (ATP signal) of yeast expressing P. falciparum Hsp90; AID 504621; 310,000 compounds, 0.32% hits; inhibition, % at 9.4 µM; S. cerevisiae expressing PfHsp90, BacTiter-Glo ATP, 48 h; yeast lacking PDR1 and PDR3 efflux regulators;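 active means every replicate shows inhibition above about 80%, whatever the replicate mean, limit read from the data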
TIM10 inh: TIM10 yeast growth inhibition; AID 463195; inhibition, % at 10 µM; 330,000 compounds, 1.4% hits; S. cerevisiae TIM10 strain growth, BacTiter-Glo luminescence, 24 h;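 active means inhibition of 40% or more at the single tested concentration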;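 further: wild-type TIM10 isogenic control strain grown at permissive 25 °C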
ATG4B inhibitor: blocks human ATG4B protease cleavage of LC3 substrate. Q9Y4P1. ATG4B cleavage of LC3-PLA2, NBD-HPC fluorescence, 1 h. inhibition, % at 8.33 µM. 340,000 compounds, 0.51% hits. AID 504462; in the data active means inhibition above about 40%
Target sequence (Q9Y4P1 whole entry, looked up): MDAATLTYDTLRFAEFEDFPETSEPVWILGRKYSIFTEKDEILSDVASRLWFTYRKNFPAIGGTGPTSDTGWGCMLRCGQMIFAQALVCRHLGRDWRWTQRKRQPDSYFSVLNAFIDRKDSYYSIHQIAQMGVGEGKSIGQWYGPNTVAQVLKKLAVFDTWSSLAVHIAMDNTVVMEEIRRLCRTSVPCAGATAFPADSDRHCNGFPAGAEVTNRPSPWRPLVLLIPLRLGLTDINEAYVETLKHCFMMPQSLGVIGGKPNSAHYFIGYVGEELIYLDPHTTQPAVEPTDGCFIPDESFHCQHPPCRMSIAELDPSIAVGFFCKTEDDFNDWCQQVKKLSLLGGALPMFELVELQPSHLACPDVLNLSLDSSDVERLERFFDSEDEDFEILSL
tim23-1 conf: tim23-1 yeast growth inhibition, confirmed | shares compounds with tim23-1 inh | S. cerevisiae tim23-1 growth, BacTiter-Glo luminescence, 24 h | inhibition, % at 20 µM | 4,400 compounds, 83% hits | AID 463218;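 active means inhibition above about 39% in either of two replicate wells at 20 µM, limit read from the data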;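 further: temperature-sensitive tim23-1 mutant grown at 25 °C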
Large screens that a line does not name were inactive (follow-up assays come after a bar, where shown). This is a sample that favours compounds with a hit; in the whole collection about 4.7% have one here.

O=C(COc1ccccc1-c1ccccc1)N/N=C/c1ccncc1	tim23-1 inh 52.7 | tim23-1 conf 44.5
COc1ccc(OC)c(S(=O)(=O)NCCO)c1	none
CCc1ccc(NC(=O)/C(C#N)=C/c2ccncc2)cc1	tim23-1 inh 74 | tim23-1 conf 66
O=C(N/N=C/C(Br)=C\c1ccccc1)c1ccco1	tim23-1 inh 65.6 | tim23-1 conf 45.5
Cc1c(-c2ccc(Br)cc2)[n+](=O)c2c(n1[O-])CCCCC2	none
CC(=O)Nc1ccc(-c2c(C)cc3oc(=O)cc(-c4ccccc4)c3c2C)cc1	tim23-1 inh 50.2 (no result: SKKanGAS inh) | tim23-1 conf inactive
CC(NS(=O)(=O)c1ccc2c(c1)OCCCO2)C(=O)O (stereo unspecified)	none
CC(C)(C)c1csc(NC(=O)c2ccc(Br)o2)n1	tim23-1 inh 53 | tim23-1 conf 48
CCc1ccc(NC(=O)c2nc(S(=O)(=O)Cc3ccccc3)ncc2Cl)cc1	tim23-1 inh 66.2, PfHsp90 yeast 2 98.9 (no result: ATG4B inhibitor) | tim23-1 conf inactive
Clc1cccc(CSc2nnc(-c3ccccn3)n2Cc2ccco2)c1	tim23-1 inh 52.3 (no result: PfHsp90 yeast 2) | tim23-1 conf 57.1
Cc1ccc2[nH]c3c(c2c1)CN(C(=O)CN1CCN(c2cccc(C)c2C)CC1)CC3	tim23-1 inh 60.1 | tim23-1 conf inactive
Cc1cc(C)c(C(CC(=O)c2cccs2)C(C#N)C#N)c(C)c1 (stereo unspecified)	tim23-1 inh 52 | tim23-1 conf inactive
Oc1ccccc1/C=N/NC(=S)NC1CC2CC1C1C=CCC21 (stereo unspecified)	SKKanGAS inh 93.2, tim23-1 inh 73.8 | tim23-1 conf 48.9
COc1ccc2cc(C(=O)N3CCN(c4ccccc4OC)CC3)[nH]c2c1	tim23-1 inh 58.5 | tim23-1 conf 53.0
CCOCCCn1c(=S)[nH]c2cc(C(=O)N3CCN(C4CCCCC4)CC3)ccc2c1=O	none
CCOc1ccccc1OCC(=O)Nc1nc2ccccc2[nH]1	none
O=C1SC(c2ccccc2)=C/C1=C\N1CCCCC1	tim23-1 inh 63 | tim23-1 conf 39
O=C(Nc1cccc(OC(=O)c2ccc(Br)o2)c1)c1ccccc1	tim23-1 inh 64 | tim23-1 conf 57
CC1C(=NO)C(C)C(c2ccccc2)NC1c1ccccc1 (stereo unspecified)	none (no result: PfHsp90 yeast 2)
O=C(OC1CCCCC1=O)c1cccc(S(=O)(=O)N2CCOCC2)c1 (stereo unspecified)	none
CCCCN1CCc2c([nH]c3ccc(C)cc23)C1=O	none
COc1ccc(O)c(C(=O)c2cnn(C(=O)c3cc(C)oc3C)c2)c1	tim23-1 inh 58.2 | tim23-1 conf 55.1
CCOC(=O)c1c(NC(=O)CSc2nnc(-c3ccco3)o2)sc(C(C)=O)c1C	none
O=c1c2ccc([N+](=O)[O-])cc2ncn1CCOc1ccc(Cl)cc1	tim23-1 inh 62.2 | tim23-1 conf 64.7
CC(C)Oc1ccc(C(=O)NC(=S)Nc2ccc(CN3CCOCC3)cc2)cc1	none
CCc1cc2cccc(C)c2nc1SCC(=O)N1CCN(C(=O)c2ccco2)CC1	tim23-1 inh 56.9 | tim23-1 conf 37.8
COc1ccc(NCc2ccc([N+](=O)[O-])s2)cc1	tim23-1 inh 57.8 | tim23-1 conf 68.7
CC1(C)c2cc(Cl)ccc2-n2c1cc(O)c(-c1ccccc1)c2=O	tim23-1 inh 61.7 | tim23-1 conf 57.5
Cc1ccc(-c2nnc(N3CCC(C)CC3)c3ccccc23)cc1	tim23-1 inh 52.6 | tim23-1 conf 69.0
CCc1ccc(S(=O)(=O)N2CCN(c3ccccc3OC)CC2)cc1	none
Cc1ccccc1-c1nn2c(-c3ccccc3)nnc2s1	tim23-1 inh 53.3 | tim23-1 conf 51.2
COc1cccc(CN(C(=O)c2cnccn2)C(C(=O)NC2CCCCC2)c2cc(OC)c(OC)c(OC)c2)c1 (stereo unspecified)	none
C=CCC1NS(=O)(=O)OC(CCCC)C1O (stereo unspecified)	none
CC(=O)Nc1ccc(OCc2cccc3ccccc23)cc1	none
Cc1c(Cl)c([N+](=O)[O-])nn1CCCC(=O)Nc1cccnc1	none
Cc1ccnc(NC(c2ccccc2)c2ccc3cccnc3c2O)c1 (stereo unspecified)	none (no result: SKKanGAS inh, tim10-1 inh, tim23-1 inh, TIM10 inh)
COc1cc(C(=S)N2CCOCC2)ccc1OC(=O)c1ccccc1	none
COc1ccc(OC)c(C(=O)c2coc3cc(Br)c(O)c(Br)c23)c1	tim23-1 inh 57.8 | tim23-1 conf 45.5
Cc1cccc(C)c1NC(=O)c1cccc(COc2cc(Cl)ccc2Cl)c1	none
Oc1ccc(-c2nccc(-c3cccs3)n2)cc1	tim23-1 inh 56.7 (no result: PfHsp90 yeast 2) | tim23-1 conf 57.5
NC(=O)C1CCN(C(=O)c2ccc3c(=O)n(Cc4ccco4)c(SCC(=O)c4ccccc4)nc3c2)CC1	tim23-1 inh 58 | tim23-1 conf inactive
COC(=O)c1ccc(NC(=O)c2nc(S(=O)(=O)Cc3cccc(C)c3)ncc2Cl)cc1	SKKanGAS inh 104.3, tim23-1 inh 68.9, PfHsp90 yeast 2 109.0 | tim23-1 conf 51.4
O=C(CSc1cccs1)Nc1ccc2ccccc2c1	tim23-1 inh 54.9 | tim23-1 conf 57.3
CCC(C)n1c(=O)c(C(=O)Nc2ccccc2S(N)(=O)=O)c(O)c2ccccc21 (stereo unspecified)	tim23-1 inh 54 | tim23-1 conf inactive
O=Cc1cnc2ccccc2c1-c1ccccc1	tim23-1 inh 63.5 | tim23-1 conf 57.5
Cc1cc(C)cc(N(C(C)C(=O)NC2CCCC2)S(C)(=O)=O)c1 (stereo unspecified)	tim23-1 inh 88.5 | tim23-1 conf inactive
Brc1ccc2oc(-c3ccn[nH]3)cc2c1	tim23-1 inh 65.4 (no result: PfHsp90 yeast 2) | tim23-1 conf 48.2
Cn1c(CCN2CCN(c3ccccn3)CC2)nc2cc(NS(=O)(=O)c3ccccc3)ccc21	none
O=C(Nc1cccc(Cl)c1)O/N=C\c1ccncc1	none
COc1ccc(C2CC(=O)Oc3ccc(OC)cc32)cc1 (stereo unspecified)	none (no result: SKKanGAS inh)
C=CCN=c1scc(-c2ccco2)n1/N=C/c1ccc(O)c(O)c1O	tim23-1 inh 64 | tim23-1 conf 62
OC(c1ccc2c(c1)OCO2)c1nccc2ccccc12 (stereo unspecified)	none
Cc1cccc(NCC(=O)N/N=C\c2c[nH]c3ccccc23)c1	none
Cc1cc(N2CCN(c3ccccc3)CC2)n2cc(-c3ccccc3)nc2n1	none
Cc1ccc(NC(=O)c2sc3nc(C)nc(N4CCN(c5ccccn5)CC4)c3c2C)c(C)c1	none
Cn1cccc1CC(=O)NNC(=O)Nc1ccc(Cl)cc1	none
COc1cccc(N2CCN(C(=O)c3cc4c(OC)c(OC)c(OC)cc4[nH]3)CC2)c1	none
C=CCc1c(C)nc(SC)nc1Nc1ccc(C(C)=O)cc1	tim23-1 inh 50.4 | tim23-1 conf 45.4
COc1ccc(Nc2nc(N)c([N+](=O)[O-])c(NC3CCCCC3)n2)cc1	tim23-1 inh 62.1 | tim23-1 conf 51.9
COc1cccc(C(=O)Nc2cc3c(cc2N2CCOCC2)n(C)c(=O)n3C)c1	none
CC(=O)NC(=S)Nc1sc2c(c1C#N)CCCCC2	none (no result: tim10-1 inh, tim23-1 inh, TIM10 inh)
